Compound activity (PubChem BioAssay)
TGFb inhibitor: qHTS for Inhibitors of TGF-b. HepG2 CAGA-GFP TGF-b/SMAD3 reporter, GFP fluorescence, 18 h; TGF-beta stimulated, 500 pg/mL final. Potency, µM (highest dose often 46.1 µM), for inactives: at the highest dose activity, negative = inhibition, most hits filed as inhibitors. actives 1.2% (n = 410,000). AID 588855, 2011; also: % is scaled to controls: 0 for no effect and ±100 for the full control effect; nearly all actives have a fitted effect of over 65% in size
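First, reporter cells (HEPG2 CAGA-GFP) rested 2 h at 37 degrees C. Next, compounds were pinned in and TGF-beta added to 500 pg/mL final. After 18 h, GFP was imaged per cell and summed per well.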
A549 viability: Nrf2 qHTS screen for inhibitors: counterscreen for cytotoxicity; A549 ARE-Fluc cells, CellTiter-Fluor viability, 18-24 h; actives 0.16% (n = 390,000); Potency, µM (top dose mostly 46 µM), inactives show top-dose activity change, negative = cytotoxicity, hits mostly inhibitors; also: % is scaled to controls: 0 for no effect and ±100 for the full control effect
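A549 ARE-Fluc cells in 5% FBS OPTI-MEM, 5000 cells/well, rested 2 h then exposed to compounds in concentration-response for 18-24 h at 37 °C. Viability by CellTiter-Fluor fluorescence (Ex 405/Em 525) after 30 min; luciferase luminescence (BugLite, 15 min, RT) read afterwards.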
ATXN2 expr inh: Primary qHTS for Inhibitors of ATXN expression; actives 0.72% (n = 360,000); HEK-293 ATXN2-luciferase reporter, luminescence, 24 h; Potency, µM (doses to about 57 µM), for inactives: at the top dose activity change, negative = inhibition, usual class: inhibitors; also: % is scaled to controls: 0 for no effect and ±100 for the full control effect; nearly all actives have a fitted effect of over 55% in size
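qHTS (up to 57 uM final) was run with 24 h compound exposure of reporter cells at 37 °C. Each well was multiplexed: SteadyGlo luminescence measured ATXN2-luciferase expression after a fluorogenic Gly-Phe-AFC viability readout (25 uM final).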
Nrf2 inh: Nrf2 qHTS screen for inhibitors; actives 2.1% (n = 360,000); Potency, µM (titrated, usually from 46 µM), for inactives: top-dose activity change, negative = inhibition, actives largely listed as inhibitors; AID 504444, 2011; A549 ARE-Fluc reporter, luciferase luminescence, 18-24 h; also: % is scaled to controls: 0 for no effect and ±100 for the full control effect; nearly all actives have a fitted effect of over 60% in size
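Reporter: ARE-Fluc in A549. Exposure: 18-24 h, 37 °C, 5% CO2, 5% FBS OPTI-MEM. Readouts: fluorescent cytotoxicity (CellTiter-Fluor), then luminescent Nrf2 signal after BugLite.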
S2 tox: Viability Counterscreen for Primary qHTS for Inhibitors of ATXN expression; actives 0.49% (n = 400,000); S2 cells (HEK-293 line with an ATXN2-luciferase reporter) viability, CellTiter-Fluor protease fluorescence, 24 h; Potency, µM (highest dose often 56.7 µM), most hits filed as cytotoxic; also: nearly all actives have a fitted effect of over 40% in size
HepG2 tox-1: qHTS for Inhibitors of TGF-b: Cytotox Counterscreen; actives 0.76% (n = 410,000); Potency, µM (series often up to 46.1 µM), for the others: at the highest dose activity change, negative = cytotoxicity, most hits filed as cytotoxic; HepG2 CAGA-GFP viability, ATP luminescence, 18 h
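CellTiter-Glo luminescence gave cytotoxicity after 18 hours at 37 degrees C. The cells were HepG2 CAGA-GFP in 1% FBS DMEM, stimulated with 500 pg/mL TGF-beta after compound addition. %Activity was normalised to no-cell wells (complete cell-killing) and DMSO (no toxicity), and curves were fitted and classified.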
TGFb CAGA inh: qHTS for Inhibitors of TGF-b: Confirmation of Cherry Picks | shares compounds with TGFb inhibitor | actives 63% (n = 1,600) | Potency, µM (top dose mostly 46.1 µM), without a hit: at the top dose activity, negative = inhibition, hits mostly inhibitors | HepG2 CAGA-GFP TGF-b reporter, GFP fluorescence, 18 h; cells stimulated with TGF-beta, 500 pg/mL; also: % is scaled to controls: 0 for no effect and ±100 for the full control effect; nearly all actives have a fitted effect of over 65% in size
HepG2 tox-2: qHTS for Inhibitors of TGF-b: Cytotox Counterscreen for Cherry Picks; shares compounds with TGFb inhibitor; HepG2 CAGA-GFP viability, ATP luminescence, 18 h; cells stimulated with TGF-beta, 500 pg/mL; Potency, µM (series often up to 46.1 µM), inactives show at the highest dose activity, negative = cytotoxicity, most hits filed as inhibitors; actives 27% (n = 1,600); AID 720535, 2013; also: % is scaled to controls: 0 for no effect and ±100 for the full control effect; nearly all actives have a fitted effect of over 70% in size
CCL64 TGFb inh: qHTS for Inhibitors of TGF-b: CCL64 Cells Orthogonal Assay for Cherry Picks; shares compounds with TGFb inhibitor; CCL64 CAGA-GFP reporter, TGF-b stimulated, GFP fluorescence, 18 h; Potency, µM (doses to about 46.1 µM), inactives show at the top dose activity, negative = inhibition, actives largely listed as inhibitors; actives 41% (n = 1,600); AID 720536, 2013; also: nearly all actives have a fitted effect of over 65% in size
TGFb COP inh: qHTS for Inhibitors of TGF-b: Hit Validation in HepG2 Cells using COP promoter; Potency, µM (titrated, usually from 46.1 µM), for inactives: top-dose activity, negative = inhibition, most hits filed as inhibitors; AID 720537, 2013; shares compounds with TGFb inhibitor; HepG2 COP-GFP TGF-b reporter, GFP fluorescence, 18 h; cells stimulated by added recombinant TGF-beta; actives 3% (n = 1,600); also: nearly all actives have a fitted effect of over 70% in size
Starred values were filed as active, the others as inactive; i = inactive; ? = inconclusive; / = no result shown; [ ] = dose if it differs, or a comment. Hits are enriched below; roughly 3.8% of the tested compounds scored in any of these assays. Calls follow the shape of the dose curve; as a rule, active = well fitted curve in the direction sought with a large enough effect; inconclusive = small, poorly fitted or top-dose-only effect, or another doubt; inactive = no such curve, though single readings can be large; an effect the other way counts as inactive or inconclusive. Potency is read from the fitted curve at half-maximal effect.

SMILES	TGFb inhibitor	A549 viability	ATXN2 expr inh	Nrf2 inh	S2 tox	HepG2 tox-1	TGFb CAGA inh	HepG2 tox-2	CCL64 TGFb inh	TGFb COP inh
CCc1nc2ccc(C(=O)NCCOc3ccc(OC)cc3)cn2c1N(CC)Cc1ccc(OC)c(OC)c1	?	/	-12%	/	i	-40%	/	/	/	/
Cc1cccc(CNC(=O)c2ccc(C)c(-n3c(C)nc4cccnc43)c2)c1	-12%	14%	/	-23%	/	-7%	/	/	/	/
O=C(O)c1cccc(NC(=S)NC(NC(=O)c2cccc([N+](=O)[O-])c2)C(Cl)(Cl)Cl)c1 (centres undefined)	2%	13%	/	19%	i	34%	/	/	/	/
COc1cc(C2C3=C(COC3=O)OC(C)(C)Oc3cc4c(cc32)OCO4)cc(OC)c1OC (centres undefined)	2.8µM*	?	-1%	?	?	-2%	?	0%	?	-2%
Cc1ccc(SCC(=O)Nc2cc([N+](=O)[O-])ccc2O)cc1	18µM*	5%	12%[11.3 µM]	17%	i	-31%	4.6µM*	?	?	82%
CCOC(=O)c1c(-c2ccc(C)cc2)csc1/N=C/N(C)C	-2%	2%	/	-13%	i	1%	/	/	/	/
CC(=O)Oc1c(I)cc(I)cc1C(=O)Nc1ccc(Cl)cc1	5µM*	?	?	23µM*	?	-36%	4.6µM*	8.2µM*	6.5µM*	45%
CC1(C(=O)NS(=O)(=O)c2ccc3c(c2)CCO3)CCN1C(=O)C1(c2ccc(Cl)cc2)CCC1 (centres undefined)	-1%	/	4%	/	i	4%	/	/	/	/
CC1=Nc2ccccc2/C1=C\c1sc(Nc2ccc(C)cc2)nc1O	11µM*	?	-4%	-96%	?	-3%	5.2µM*	?	5.2µM*	17%
C[C@@H]1CCCCO[C@H](CN(C)Cc2ccc(Cl)c(Cl)c2)[C@H](C)CN([C@@H](C)CO)C(=O)c2cc(NC(=O)Nc3ccc(F)cc3)ccc2O1	10µM*	/	?	/	?	-23%	5.8µM*	?	5.8µM*	48%
Cc1ccc(NC(=O)CN(C)C(=O)c2cc(-c3ccccc3)nn2-c2ccccc2)cc1	11µM*	-13%	-3%	-25%	i	-1%	18µM*	-22%	16µM*	9%
Cc1noc(Cn2c(=O)c3ccccc3n(CC(=O)Nc3ccc(F)cc3F)c2=O)n1	-4%	-2%	/	22%	/	5%	/	/	/	/
Cc1c(C(=O)N2CCN(Cc3ccc4c(c3)OCO4)CC2)sc2ncnc(N3CCN(c4ccccc4F)CC3)c12	5µM*	-3%	/	1%	?	-35%	?	-15%	-9%	10%
CCCNC(=O)c1ccc(-c2nc(CS(=O)(=O)c3ccc(C)cc3)c(C)o2)cc1	2%	6%	7%	-7%	i	-23%	/	/	/	/
